Test results as given in PubChem BioAssay.
Active and inactive are the calls of the source.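 Rule for the calls, unless noted: active = fluorescence slope higher than the sample average by over 3 SD (cut at about -0.22 in these data, passing the limit was not always enough); inactive = the rest.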

Legend:
[1] = inhibitors of TNFa-induced NFkB p65 translocation, primary screen, imaging, HUVEC, MLSMR starter and 10KST1 sets (AID 438;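 active = inhibition above 20% together with a positive visual image hit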;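 note: compound added about 3h40 before a 20 min TNFalpha stimulation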;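 for inhibition: signal is the nuclear over cytoplasmic p65 intensity ratio per well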); settings: HUVEC TNFa-induced p65 nuclear translocation; cell count: measured here: nuclei count (cytotoxicity indicator), at 2.08 µM; inhibition: at 2 µM, stronger effect = higher value, 0% TNFa-plus-vehicle, 100% no-TNFa wells
[2] = inhibitors of mutant huntingtin aggregation, primary screen, imaging, exon1htt(103Q)mCFP cells, high-content imaging (AID 483;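 active = visual image review flags a hit and inhibition of aggregation exceeds 20%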;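 note: compound exposure lasted 3 days before fixation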;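 for nuclei count: percent of the per-plate median nuclei count of sample wells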); settings: exon1htt(103Q)mCFP cell line, aggregate imaging, at 2 µM; inhibition of aggregation: stronger effect = higher value; nuclei count: measured here: cell count, toxicity
[3] = inhibitors of E-selectin induction by TNFa, primary screen, imaging, HUVEC, immunofluorescence, MLSMR starter and 10KST1 sets (AID 487;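 active = visually confirmed hit in the image check and inhibition above 20%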;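 for inhibition: signal is fraction of cell area covered by stained E-selectin grains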;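 for nuclei count: 100% = median nuclei count of all wells on the same plate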); settings: HUVEC TNFalpha-induced E-selectin immunofluorescence imaging, at 2 µM; inhibition: stronger effect = higher value; nuclei count: measured here: cell number, toxicity
[4] = target: Voltage-gated potassium channel subunit beta-2 (Rattus norvegicus) (UniProt P62483); assay: KvBeta enzyme negative modulators, primary screen, biochemical, NADPH fluorescence (AID 622); settings: recombinant KvBeta, 4-cyanobenzaldehyde reduction, at 10 µM, stronger effect = higher value;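 note: slope of raw intensity against log time taken from 70 to 1610 s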
Chain of Voltage-gated potassium channel subunit beta-2 (Rattus norvegicus) (P62483 whole entry, looked up): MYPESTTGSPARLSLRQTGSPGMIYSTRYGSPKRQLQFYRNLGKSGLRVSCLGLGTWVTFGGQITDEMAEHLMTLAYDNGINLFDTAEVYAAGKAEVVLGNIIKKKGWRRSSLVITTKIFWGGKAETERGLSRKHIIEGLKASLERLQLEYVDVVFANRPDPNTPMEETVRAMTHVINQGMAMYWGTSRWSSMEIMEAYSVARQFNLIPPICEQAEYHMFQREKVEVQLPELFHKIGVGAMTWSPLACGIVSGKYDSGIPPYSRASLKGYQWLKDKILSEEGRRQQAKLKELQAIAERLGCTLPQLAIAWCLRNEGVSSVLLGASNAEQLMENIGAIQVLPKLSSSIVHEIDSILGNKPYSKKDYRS

[5] = target: Voltage-gated potassium channel subunit beta-2 (Rattus norvegicus) (UniProt P62483); assay: KvBeta positive modulators, primary screen, biochemical, NADPH fluorescence (AID 623;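 active = NADPH fluorescence slope more negative than the mean of all samples by about 3 SD, 99.7% confidence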;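 note: fluorescence intensity change per second fitted from 20 to 320 s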); settings: Recombinant KvBeta, NADPH fluorescence decrease slope, 10 min; at 10 µM; stronger effect = lower value
[6] = target: Alpha-2C adrenergic receptor (Homo sapiens) (UniProt P18825); assay: modulators of alpha2C/GIRK thallium flux, primary screen, cell-based, HEK293 alpha2C/GIRK1/2 (AID 624;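 active = fluorescence slope after compound addition differing from the mean of all screened samples at 99.7% confidence, in either direction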;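 note: slope of fluorescence ratio to pre-addition baseline per second over 15 to 24 s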); settings: thallium flux BTC fluorescence, at 10 µM, actives lie on both sides
Chain of Alpha-2C adrenergic receptor (Homo sapiens) (P18825 whole entry, looked up): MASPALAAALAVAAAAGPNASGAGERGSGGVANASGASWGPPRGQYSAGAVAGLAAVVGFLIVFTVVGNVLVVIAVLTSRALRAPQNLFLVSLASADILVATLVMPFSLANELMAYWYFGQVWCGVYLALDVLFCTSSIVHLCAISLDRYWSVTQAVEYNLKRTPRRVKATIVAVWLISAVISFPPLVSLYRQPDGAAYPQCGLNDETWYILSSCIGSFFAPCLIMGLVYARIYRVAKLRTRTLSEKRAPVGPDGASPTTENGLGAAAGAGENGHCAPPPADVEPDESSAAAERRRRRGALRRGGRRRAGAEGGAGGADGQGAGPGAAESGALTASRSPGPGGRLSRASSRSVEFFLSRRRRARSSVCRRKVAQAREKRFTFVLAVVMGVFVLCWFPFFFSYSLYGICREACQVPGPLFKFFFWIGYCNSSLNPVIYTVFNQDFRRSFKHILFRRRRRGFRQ

[7] = inhibitors of Sendai virus-induced IRF3 signaling, primary screen, TLR/RLR signaling modifier project, cell-based, Sendai virus stimulus, luciferase, 10K MLSCN set (AID 602276;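 active = inhibition at or above 50% at 10 µM; inactive = inhibition below 50%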;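 note: firefly luciferase from ISG56 promoter only with Renilla not read in this screen; 0% = Sendai virus plus DMSO and 100% = medium plus DMSO without virus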); settings: HEK293 RL24 IRF3 luciferase reporter, at 10 µM, stronger effect = higher value
[8] = inhibitors of poly I:C-induced TLR3 signaling, primary screen, cell-based, poly I:C stimulus, luciferase, 10K MLSCN set (AID 602277;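 active = inhibition of the reporter signal at or above 50%; inactive = inhibition below 50%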); settings: HEK293-TLR3 RL24 IRF3 luciferase reporter, at 10 µM, stronger effect = higher value

Compound | cell count [1] | inhibition [1] | inhibition of aggregation [2] | nuclei count [2] [%] | inhibition [3] | nuclei count [3] [%] | fluorescence slope [4] | NADPH fluorescence slope [5] | slope [6] | inhibition [7] | inhibition [8]
O=C(CCCCCN1C(=O)CCC1=O)NCc1ccccc1 | 581 | -15.5% (inactive) | -2% (inactive) | 106 | -64.5% (inactive) | 105 | -0.605 (inactive) | -4.8e-05 (inactive) | 0.00553 (inactive) | 12.6% (inactive) | 24.6% (inactive)
COCCCn1nnnc1SCC(=O)Nc1nc(C)c(C)s1 | 435 | -5.5% (inactive) | 14.2% (inactive) | 58.2 | -133% (inactive) | 104 | -0.499 (inactive) | -5.5e-05 (inactive) | 0.00473 (inactive) | 2.9% (inactive) | 9.02% (inactive)
O=C1CCCC2=C1C(c1cccs1)n1nc(SCc3ccccc3F)nc1N2 (stereo not drawn) | 694 | 8.6% (inactive) | 16.5% (inactive) | 109 | -30.7% (inactive) | 79.7 | -0.505 (inactive) | 3.2e-05 (inactive) | 0.00593 (inactive) | -24.2% (inactive) | -0.597% (inactive)
COc1ccc(C2c3sc(=O)[nH]c3SC3C4CCC(C4)C23)cc1 (stereo not drawn) | 573 | -7.6% (inactive) | -14% (inactive) | 93.8 | -69.5% (inactive) | 106 | -0.53 (inactive) | 3.9e-05 (inactive) | 0.00413 (inactive) | -5.3% (inactive) | 9.16% (inactive)
COc1ccc(N(CC(=O)Nc2ccc3c(c2)OCO3)S(=O)(=O)c2c(C)nn(C)c2C)cc1 | 538 | 11.9% (inactive) | 17.9% (inactive) | 51 | -46% (inactive) | 105 | -0.57 (inactive) | -4.5e-06 (inactive) | 0.00577 (inactive) | 10.2% (inactive) | 17.3% (inactive)
Cc1ccc2[nH]c(=O)c(-c3noc(-c4ccncc4)n3)cc2c1 | 474 | -9.1% (inactive) | -82.1% (inactive) | 65 | -51% (inactive) | 93.8 | -0.31 (inactive) | -6e-05 (inactive) | 0.0054 (inactive) | 8.49% (inactive) | 12.4% (inactive)
Cc1csc(NC(=O)CCCSc2nc3ccccc3s2)n1 | 387 | 0.9% (inactive) | 0.5% (inactive) | 97.4 | -33.8% (inactive) | 110 | -0.594 (inactive) | -2.4e-05 (inactive) | 0.00267 (inactive) | 23.5% (inactive) | 26.7% (inactive)
CCN1C(=O)Cc2cc(S(=O)(=O)N3CCOCC3)ccc21 | 675 | -2.9% (inactive) | -11.1% (inactive) | 121 | -38.7% (inactive) | 98.4 | -0.435 (inactive) | 2.6e-05 (inactive) | 0.00585 (inactive) | 2.07% (inactive) | -4.25% (inactive)
COc1cccc(-c2nnc(NC(C)=O)o2)c1 | 694 | 0.3% (inactive) | -16.5% (inactive) | 99.5 | -24.3% (inactive) | 118 | -0.407 (inactive) | -6.1e-05 (inactive) | 0.00477 (inactive) | -11% (inactive) | 6.47% (inactive)
Cc1ccc(C(=O)CC2(O)C(=O)N(CN3CCOCC3)c3ccccc32)cc1 (stereo not drawn) | 396 | -8.1% (inactive) | -5.7% (inactive) | 103 | -52.9% (inactive) | 99.1 | -0.367 (inactive) | 8.1e-06 (inactive) | 0.00346 (inactive) | -4.62% (inactive) | 5.37% (inactive)
C=CCn1c(SCc2cccc(C#N)c2)nnc1-c1ccccc1O | 658 | -2.3% (inactive) | 5.6% (inactive) | 102 | -18.9% (inactive) | 110 | -0.574 (inactive) | 1.6e-05 (inactive) | 0.00698 (inactive) | 27.6% (inactive) | 46% (inactive)
CCOc1ccc(N(CC(=O)Nc2ccc(C)c(C)c2)S(=O)(=O)c2c(C)noc2C)cc1 | 713 | 0% (inactive) | -19.3% (inactive) | 86.1 | -29% (inactive) | 100 | -0.554 (inactive) | -7.2e-07 (inactive) | 0.00659 (inactive) | 13.3% (inactive) | 27.5% (inactive)
Cn1c(SCC(N)=O)nnc1C1CCN(C(=O)NCc2ccccc2)CC1 | 325 | 6.8% (inactive) | -6.1% (inactive) | 99.8 | -74.7% (inactive) | 108 | -0.385 (inactive) | -5.9e-05 (inactive) | 0.00348 (inactive) | 5.51% (inactive) | 21.8% (inactive)
COC(=O)Cn1c(=O)c2c(nc(Br)n2CC(=O)OC)n(C)c1=O | 640 | 6.7% (inactive) | -0.4% (inactive) | 103 | 24.8% (inactive) | 101 | -0.406 (inactive) | -1.4e-05 (inactive) | 0.00483 (inactive) | 9.82% (inactive) | 7.4% (inactive)
COc1ccc(C2=NO[C@@H]3C(=O)N(c4ccc5c(c4)OCCO5)C(=O)[C@H]23)cc1OC | 608 | -17.3% (inactive) | -8.9% (inactive) | 111 | 11.8% (inactive) | 98.1 | -0.541 (inactive) | 8.6e-06 (inactive) | 0.0052 (inactive) | -13.6% (inactive) | 6.66% (inactive)
CC(C)(NC(=O)N1CCCC1)c1cccc(C(C)(C)NC(=O)N2CCCC2)c1 | 366 | -1.8% (inactive) | 34.8% (active) | 92.3 | 21.6% (inactive) | 83.8 | -0.381 (inactive) | 3e-05 (inactive) | 0.00445 (inactive) | 11.4% (inactive) | 30.1% (inactive)
COc1ccc(C2C(C#N)=C(N)OC3=C2C(=O)CC(C)C3)c(OC)c1OC (stereo not drawn) | 349 | 15.6% (inactive) | 5.8% (inactive) | 123 | 11.3% (inactive) | 102 | -0.479 (inactive) | 2e-05 (inactive) | 0.00381 (inactive) | -3.81% (inactive) | 19.1% (inactive)
CCOC(=O)CNC(=O)CSc1nnnn1-c1cc(C)ccc1C | 355 | -3.6% (inactive) | 14.6% (inactive) | 89.4 | 51.5% (inactive) | 82 | -0.533 (inactive) | 3e-05 (inactive) | 0.00704 (inactive) | 4.69% (inactive) | 10.9% (inactive)
c1ccc(Nc2ccccc2Nc2ccccn2)nc1 | 306 | 4.4% (inactive) | 21.6% (inactive) | 88.1 | 8.5% (inactive) | 90.5 | -0.379 (inactive) | -5.3e-06 (inactive) | 0.00758 (inactive) | 13% (inactive) | 25% (inactive)
CCCC(C)c1nnc(NC(=O)C2CCCO2)s1 (stereo not drawn) | 575 | 0% (inactive) | -11.3% (inactive) | 97.6 | 9.1% (inactive) | 103 | -0.524 (inactive) | -4e-05 (inactive) | 0.00609 (inactive) | -3.58% (inactive) | -11.9% (inactive)
Cc1cc(=O)oc2c1ccc1oc(/C(=N/O)c3ccccc3)c(C)c12 | 456 | -19% (inactive) | 34.1% (inactive) | 77.6 | 1.5% (inactive) | 110 | -0.357 (inactive) | -3.7e-05 (inactive) | 0.00542 (inactive) | 7.72% (inactive) | 13.6% (inactive)
O=C(CN(Cc1ccc2c(c1)OCO2)C(=O)CNS(=O)(=O)c1ccccc1)NCc1ccco1 | 869 | 9% (inactive) | -9.2% (inactive) | 108 | -3.6% (inactive) | 98.7 | -0.356 (inactive) | 8e-07 (inactive) | 0.00553 (inactive) | 15.7% (inactive) | 36.2% (inactive)
CCCCOC(=O)CNc1nnc(SCC(=O)OCC)[nH]c1=O | 659 | -10.5% (inactive) | 9.9% (inactive) | 94.8 | -32.4% (inactive) | 110 | -0.572 (inactive) | -7.9e-06 (inactive) | 0.00508 (inactive) | 2.96% (inactive) | -3.08% (inactive)
C/C=C/COC(=O)c1[nH]c2c(c1C)C(=O)CC(c1ccc(N(C)C)cc1)C2 (stereo not drawn) | 699 | 1.8% (inactive) | 14.4% (inactive) | 79.6 | -46.6% (inactive) | 115 | -0.543 (inactive) | -2.2e-05 (inactive) | 0.00679 (inactive) | -29.1% (inactive) | -68.7% (inactive)
CCN(C(=O)COC(=O)c1cc(C)n(-c2ccc(F)cc2)c1C)C1CCS(=O)(=O)C1 (stereo not drawn) | 496 | -3.4% (inactive) | -3.9% (inactive) | 114 | -35.5% (inactive) | 115 | -0.537 (inactive) | 3.5e-06 (inactive) | 0.00451 (inactive) | 13.2% (inactive) | 13% (inactive)
CC1=C(n2nnc3ccccc32)C(c2ccccc2)C(C#N)=C(N)O1 (stereo not drawn) | 424 | 1.5% (inactive) | 13.7% (inactive) | 90.7 | 27.5% (inactive) | 113 | -0.364 (inactive) | -0.00012 (inactive) | 0.00512 (inactive) | 17.5% (inactive) | 32% (inactive)
O=C(Cc1ccccc1)N1CCCC(c2nc(-c3cccs3)no2)C1 (stereo not drawn) | 731 | -6.1% (inactive) | -15.1% (inactive) | 89.6 | -22.8% (inactive) | 121 | -0.475 (inactive) | 1.1e-05 (inactive) | 0.00636 (inactive) | -9.21% (inactive) | 2.57% (inactive)
O=c1c(CN2CCN(Cc3ccccc3)CC2)coc2ccc(Cl)cc12 | 463 | -1.6% (inactive) | -1.1% (inactive) | 113 | -69.1% (inactive) | 125 | -0.41 (inactive) | -0.000112 (inactive) | 0.00599 (inactive) | -2.78% (inactive) | 4.22% (inactive)
